# In PMC7862700, “An all-to-all approach to the identification of sequence-specific readers for epigenetic DNA modifications on cytosine”:
# What was measured:
# Test in all cases: DAPPL (digital affinity profiling via proximity ligation, sequencing); 10 mM Tris-HCl pH 7.5, 50 mM NaCl, 1 mM DTT, 4% glycerol, room temperature, 30 min; GST-TFs on glutathione beads, 16-mer random dsDNA library, 0.1% formaldehyde crosslink after washing; high values mean tight binding
# Settings in all cases: protein: recombinant; tags: N-terminal GST; dsDNA, one strand shown
# FLI1 = molecular target: T1, FLI1 (Homo sapiens, UniProt Q01543 1-452)
# T1 sequence: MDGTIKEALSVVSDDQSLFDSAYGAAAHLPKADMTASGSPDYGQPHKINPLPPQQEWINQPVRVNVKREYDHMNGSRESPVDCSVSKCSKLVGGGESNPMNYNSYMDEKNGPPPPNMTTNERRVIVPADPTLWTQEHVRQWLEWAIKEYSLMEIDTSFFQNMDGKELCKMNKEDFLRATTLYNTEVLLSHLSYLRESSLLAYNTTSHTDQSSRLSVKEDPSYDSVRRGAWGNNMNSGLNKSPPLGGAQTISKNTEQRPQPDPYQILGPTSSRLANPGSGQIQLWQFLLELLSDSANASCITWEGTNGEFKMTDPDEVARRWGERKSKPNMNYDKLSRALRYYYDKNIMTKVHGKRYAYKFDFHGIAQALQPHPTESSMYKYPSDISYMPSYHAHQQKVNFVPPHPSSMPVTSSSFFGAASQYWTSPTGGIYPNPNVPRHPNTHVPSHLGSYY
# In short: (§1)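 Human transcription factors fused to GST were expressed in yeast, captured on glutathione beads, given DNA barcodes and pooled with a GST-only negative control. Pools were incubated with 200 nmole of a 16-mer random double-stranded DNA library in Tris/NaCl/DTT/glycerol buffer at room temperature for 30 min. They were then washed, crosslinked with 0.1% formaldehyde, proximity-ligated (BsaI/T4 ligase, 1 h, 37 °C), PCR-amplified and sequenced on an Illumina NextSeq500. Binding signal is each 6-mer's read frequency for a factor divided by its frequency for the GST control.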
# ELK1 = molecular target: T2, ELK1 (Homo sapiens, UniProt P19419 1-428)
# T2 sequence: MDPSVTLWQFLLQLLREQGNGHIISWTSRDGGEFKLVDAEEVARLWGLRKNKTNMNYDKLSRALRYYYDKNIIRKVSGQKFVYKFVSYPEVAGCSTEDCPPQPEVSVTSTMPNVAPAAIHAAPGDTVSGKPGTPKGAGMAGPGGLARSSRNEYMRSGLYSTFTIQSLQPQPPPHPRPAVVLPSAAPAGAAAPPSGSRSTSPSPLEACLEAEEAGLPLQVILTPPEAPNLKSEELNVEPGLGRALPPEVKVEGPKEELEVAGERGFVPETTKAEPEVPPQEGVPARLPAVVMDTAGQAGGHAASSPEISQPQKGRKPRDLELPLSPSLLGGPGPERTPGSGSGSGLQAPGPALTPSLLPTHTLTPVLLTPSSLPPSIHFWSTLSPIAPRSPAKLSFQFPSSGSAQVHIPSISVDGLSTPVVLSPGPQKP
# In short: as §1
# GABPA = molecular target: T3, GABPA (Homo sapiens, UniProt Q06546 1-454)
# T3 sequence: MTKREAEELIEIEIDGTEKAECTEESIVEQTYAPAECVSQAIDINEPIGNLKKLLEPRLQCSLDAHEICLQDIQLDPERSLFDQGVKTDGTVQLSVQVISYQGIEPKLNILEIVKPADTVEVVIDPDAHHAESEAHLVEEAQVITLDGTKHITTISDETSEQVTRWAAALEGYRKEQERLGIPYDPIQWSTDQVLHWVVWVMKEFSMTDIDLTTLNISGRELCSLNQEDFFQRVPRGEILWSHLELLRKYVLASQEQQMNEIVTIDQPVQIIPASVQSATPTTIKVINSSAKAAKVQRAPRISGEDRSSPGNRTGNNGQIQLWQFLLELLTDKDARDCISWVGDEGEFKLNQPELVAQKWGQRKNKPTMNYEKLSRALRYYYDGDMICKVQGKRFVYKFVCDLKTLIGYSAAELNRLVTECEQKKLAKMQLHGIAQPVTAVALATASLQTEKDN
# In short: as §1
# ERG = molecular target: T4, ERG (Homo sapiens, UniProt P11308 1-479)
# T4 sequence: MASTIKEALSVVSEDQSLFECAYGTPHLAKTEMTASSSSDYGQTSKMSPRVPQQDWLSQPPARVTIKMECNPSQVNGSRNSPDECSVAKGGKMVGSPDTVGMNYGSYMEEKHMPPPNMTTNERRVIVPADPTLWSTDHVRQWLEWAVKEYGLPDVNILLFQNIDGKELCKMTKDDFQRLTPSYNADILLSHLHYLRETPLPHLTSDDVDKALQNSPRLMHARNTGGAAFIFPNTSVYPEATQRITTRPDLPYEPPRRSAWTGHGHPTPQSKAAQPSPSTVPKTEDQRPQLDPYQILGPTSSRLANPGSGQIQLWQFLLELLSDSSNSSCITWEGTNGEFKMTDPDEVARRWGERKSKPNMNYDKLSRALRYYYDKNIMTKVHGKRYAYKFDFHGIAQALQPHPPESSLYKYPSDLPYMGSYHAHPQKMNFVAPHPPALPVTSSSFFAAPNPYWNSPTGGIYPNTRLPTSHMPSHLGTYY
# In short: as §1
# ELF1 = ELF1 (Homo sapiens, UniProt P32519 1-619)
# In short: as §1
# EHF = molecular target: T5, EHF (Homo sapiens, UniProt Q9NZC4 1-300)
# T5 sequence: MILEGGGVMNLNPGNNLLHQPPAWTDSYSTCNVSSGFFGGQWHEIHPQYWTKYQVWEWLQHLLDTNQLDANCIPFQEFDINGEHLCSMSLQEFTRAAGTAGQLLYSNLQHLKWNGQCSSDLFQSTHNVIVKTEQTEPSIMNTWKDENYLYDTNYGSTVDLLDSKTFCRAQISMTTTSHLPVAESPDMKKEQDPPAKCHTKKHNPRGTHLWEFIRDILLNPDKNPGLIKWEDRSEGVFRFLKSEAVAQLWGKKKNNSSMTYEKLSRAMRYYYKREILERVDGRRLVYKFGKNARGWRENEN
# In short: as §1
# SPI1 = SPI1 (Homo sapiens, UniProt P17947 1-270)
# In short: as §1
# SPIB = SPIB (Homo sapiens, UniProt Q01892 1-262)
# In short: as §1
# ELK3 = molecular target: T6, ELK3 (Homo sapiens, UniProt P41970 1-407)
# T6 sequence: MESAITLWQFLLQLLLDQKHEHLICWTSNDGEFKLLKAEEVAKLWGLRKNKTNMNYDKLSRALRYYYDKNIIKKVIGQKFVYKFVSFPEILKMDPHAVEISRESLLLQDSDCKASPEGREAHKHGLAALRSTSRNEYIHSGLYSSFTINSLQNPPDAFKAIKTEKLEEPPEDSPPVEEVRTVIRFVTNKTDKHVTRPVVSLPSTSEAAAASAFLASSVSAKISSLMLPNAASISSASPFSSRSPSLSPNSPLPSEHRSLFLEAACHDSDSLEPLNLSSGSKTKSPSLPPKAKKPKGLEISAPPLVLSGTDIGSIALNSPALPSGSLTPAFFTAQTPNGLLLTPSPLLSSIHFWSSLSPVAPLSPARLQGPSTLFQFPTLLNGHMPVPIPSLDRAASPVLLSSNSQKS
# In short: as §1
# FEV = molecular target: T7, FEV (Homo sapiens, UniProt Q99581 1-238)
# T7 sequence: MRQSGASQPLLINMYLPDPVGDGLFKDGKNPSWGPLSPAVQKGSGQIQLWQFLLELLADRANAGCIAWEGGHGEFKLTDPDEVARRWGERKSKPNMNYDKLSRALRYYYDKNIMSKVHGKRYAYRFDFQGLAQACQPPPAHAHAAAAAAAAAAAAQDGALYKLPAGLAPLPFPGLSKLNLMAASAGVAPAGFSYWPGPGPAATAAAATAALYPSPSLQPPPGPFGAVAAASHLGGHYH
# In short: as §1
# ETV5 = ETV5 (Homo sapiens, UniProt P41161 1-510)
# In short: as §1
# SPIC = molecular target: T8, SPIC (Homo sapiens, UniProt Q8N5J4 1-248)
# T8 sequence: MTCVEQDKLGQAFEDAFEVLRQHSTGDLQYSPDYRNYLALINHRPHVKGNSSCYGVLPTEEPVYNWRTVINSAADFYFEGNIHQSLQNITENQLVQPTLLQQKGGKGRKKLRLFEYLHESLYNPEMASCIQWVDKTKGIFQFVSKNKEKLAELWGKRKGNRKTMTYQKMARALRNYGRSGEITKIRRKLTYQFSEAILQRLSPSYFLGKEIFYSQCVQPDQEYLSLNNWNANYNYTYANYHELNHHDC
# In short: as §1
# ELF4 = ELF4 (Homo sapiens, UniProt Q99607 1-663)
# In short: as §1
# ELK4 = molecular target: T9, ELK4 (Homo sapiens, UniProt P28324-2 1-405)
# T9 sequence: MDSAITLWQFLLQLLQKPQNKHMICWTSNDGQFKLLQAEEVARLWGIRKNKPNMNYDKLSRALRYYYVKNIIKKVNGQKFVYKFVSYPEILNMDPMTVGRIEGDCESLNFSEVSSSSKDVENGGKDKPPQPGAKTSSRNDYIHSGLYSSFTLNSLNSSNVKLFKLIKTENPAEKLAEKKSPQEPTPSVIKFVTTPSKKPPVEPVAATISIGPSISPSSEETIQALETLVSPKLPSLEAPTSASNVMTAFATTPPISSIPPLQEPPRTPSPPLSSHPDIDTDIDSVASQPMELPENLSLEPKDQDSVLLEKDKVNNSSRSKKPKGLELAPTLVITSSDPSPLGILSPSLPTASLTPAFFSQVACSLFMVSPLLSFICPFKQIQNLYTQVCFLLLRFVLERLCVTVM
# In short: as §1
# ETV2 = molecular target: T10, ETV2 (Homo sapiens, UniProt O00321 1-342)
# T10 sequence: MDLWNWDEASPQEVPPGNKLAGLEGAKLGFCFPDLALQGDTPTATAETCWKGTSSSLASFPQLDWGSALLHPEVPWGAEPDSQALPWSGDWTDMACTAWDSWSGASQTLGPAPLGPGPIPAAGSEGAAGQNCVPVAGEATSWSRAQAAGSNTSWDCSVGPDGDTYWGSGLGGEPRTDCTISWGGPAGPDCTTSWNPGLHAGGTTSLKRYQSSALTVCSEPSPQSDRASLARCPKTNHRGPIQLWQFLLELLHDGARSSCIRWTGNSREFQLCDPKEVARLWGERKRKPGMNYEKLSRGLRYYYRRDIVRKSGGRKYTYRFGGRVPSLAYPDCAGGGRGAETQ
# In short: as §1
# ELF3 = molecular target: T11, ELF3 (Homo sapiens, UniProt P78545 1-371)
# T11 sequence: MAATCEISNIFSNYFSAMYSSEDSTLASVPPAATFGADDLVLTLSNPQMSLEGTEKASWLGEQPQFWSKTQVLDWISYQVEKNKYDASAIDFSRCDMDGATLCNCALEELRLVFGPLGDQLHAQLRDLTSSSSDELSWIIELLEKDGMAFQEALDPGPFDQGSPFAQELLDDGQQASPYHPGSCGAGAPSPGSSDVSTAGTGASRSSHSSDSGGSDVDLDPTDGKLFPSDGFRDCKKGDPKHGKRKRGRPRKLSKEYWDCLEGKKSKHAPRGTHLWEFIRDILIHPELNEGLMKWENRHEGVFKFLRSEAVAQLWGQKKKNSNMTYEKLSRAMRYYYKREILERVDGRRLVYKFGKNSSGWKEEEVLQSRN
# In short: as §1
# ETV1 = ETV1 (Homo sapiens, UniProt P50549 1-477)
# In short: as §1
# ETV1, sequence (P50549 whole entry): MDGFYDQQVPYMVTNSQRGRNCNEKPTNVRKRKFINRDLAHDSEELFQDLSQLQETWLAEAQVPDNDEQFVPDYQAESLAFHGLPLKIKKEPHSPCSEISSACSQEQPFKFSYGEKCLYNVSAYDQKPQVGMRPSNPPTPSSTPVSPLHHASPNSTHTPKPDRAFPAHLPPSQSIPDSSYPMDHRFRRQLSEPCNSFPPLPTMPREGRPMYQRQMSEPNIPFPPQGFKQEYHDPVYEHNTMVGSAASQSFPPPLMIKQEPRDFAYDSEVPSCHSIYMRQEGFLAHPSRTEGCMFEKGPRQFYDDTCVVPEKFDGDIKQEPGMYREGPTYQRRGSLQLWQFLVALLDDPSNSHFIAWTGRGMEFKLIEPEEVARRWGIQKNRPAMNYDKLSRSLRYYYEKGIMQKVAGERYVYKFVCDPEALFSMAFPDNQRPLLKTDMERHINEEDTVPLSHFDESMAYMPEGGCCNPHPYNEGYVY
# ETV5, sequence (P41161 whole entry): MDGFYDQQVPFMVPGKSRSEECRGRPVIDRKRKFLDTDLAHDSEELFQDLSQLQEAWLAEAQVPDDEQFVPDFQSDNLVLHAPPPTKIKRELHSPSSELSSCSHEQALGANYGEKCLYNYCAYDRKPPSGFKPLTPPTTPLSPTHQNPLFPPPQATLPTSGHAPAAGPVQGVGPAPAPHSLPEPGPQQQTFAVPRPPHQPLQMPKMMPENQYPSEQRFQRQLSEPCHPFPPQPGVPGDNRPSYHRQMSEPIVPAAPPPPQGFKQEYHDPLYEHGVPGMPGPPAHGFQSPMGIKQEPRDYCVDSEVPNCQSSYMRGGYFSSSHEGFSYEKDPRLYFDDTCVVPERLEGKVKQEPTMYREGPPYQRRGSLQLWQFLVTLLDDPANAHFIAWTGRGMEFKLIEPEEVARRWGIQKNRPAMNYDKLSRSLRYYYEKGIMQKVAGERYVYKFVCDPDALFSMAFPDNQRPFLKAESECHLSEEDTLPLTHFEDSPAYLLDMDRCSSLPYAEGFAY
# SPIB, sequence (Q01892 whole entry): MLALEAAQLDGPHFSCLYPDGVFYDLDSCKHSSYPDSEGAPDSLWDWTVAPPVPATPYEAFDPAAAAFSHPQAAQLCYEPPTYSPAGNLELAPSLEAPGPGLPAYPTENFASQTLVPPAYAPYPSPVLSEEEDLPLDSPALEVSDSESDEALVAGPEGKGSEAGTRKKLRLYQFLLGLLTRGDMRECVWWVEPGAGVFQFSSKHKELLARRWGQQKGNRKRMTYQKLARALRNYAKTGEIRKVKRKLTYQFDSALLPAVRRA
# ELF1, sequence (P32519 whole entry): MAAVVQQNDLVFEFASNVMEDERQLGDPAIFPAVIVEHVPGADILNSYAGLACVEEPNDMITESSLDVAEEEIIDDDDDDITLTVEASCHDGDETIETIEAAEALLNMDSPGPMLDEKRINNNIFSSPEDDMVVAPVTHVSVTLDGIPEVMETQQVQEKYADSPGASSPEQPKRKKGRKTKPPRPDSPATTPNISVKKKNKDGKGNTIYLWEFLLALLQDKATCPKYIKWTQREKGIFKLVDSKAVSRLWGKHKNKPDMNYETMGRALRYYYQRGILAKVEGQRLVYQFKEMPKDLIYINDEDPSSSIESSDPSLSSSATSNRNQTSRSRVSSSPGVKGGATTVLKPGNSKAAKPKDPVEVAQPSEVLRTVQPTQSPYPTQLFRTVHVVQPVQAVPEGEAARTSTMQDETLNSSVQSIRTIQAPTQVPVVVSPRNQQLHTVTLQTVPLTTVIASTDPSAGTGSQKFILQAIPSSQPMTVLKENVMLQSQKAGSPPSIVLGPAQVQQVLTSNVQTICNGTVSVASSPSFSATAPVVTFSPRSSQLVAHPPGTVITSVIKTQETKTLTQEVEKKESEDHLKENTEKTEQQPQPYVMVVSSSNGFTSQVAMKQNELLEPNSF
# ELF4, sequence (Q99607 whole entry): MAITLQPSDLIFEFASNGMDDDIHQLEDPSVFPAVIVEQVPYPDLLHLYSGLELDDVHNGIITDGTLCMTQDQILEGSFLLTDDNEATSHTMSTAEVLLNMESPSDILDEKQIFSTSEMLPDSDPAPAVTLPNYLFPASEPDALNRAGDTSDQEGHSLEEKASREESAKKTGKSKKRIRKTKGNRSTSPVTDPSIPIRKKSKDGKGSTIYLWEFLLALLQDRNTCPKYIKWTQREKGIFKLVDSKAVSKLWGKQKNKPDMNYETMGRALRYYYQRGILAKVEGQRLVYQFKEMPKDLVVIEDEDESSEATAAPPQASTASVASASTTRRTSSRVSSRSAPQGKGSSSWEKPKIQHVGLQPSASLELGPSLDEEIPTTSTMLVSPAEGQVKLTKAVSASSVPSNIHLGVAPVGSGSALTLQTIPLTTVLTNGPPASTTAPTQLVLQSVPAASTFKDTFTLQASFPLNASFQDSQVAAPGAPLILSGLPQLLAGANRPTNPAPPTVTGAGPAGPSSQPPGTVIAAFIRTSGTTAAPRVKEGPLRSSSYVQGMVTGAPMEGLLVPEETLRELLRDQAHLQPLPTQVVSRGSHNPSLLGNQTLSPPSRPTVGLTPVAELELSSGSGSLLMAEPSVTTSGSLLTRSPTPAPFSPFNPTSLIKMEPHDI
Sequence,binding signal (FLI1),binding signal (ELK1),binding signal (GABPA),binding signal (ERG),binding signal (ELF1),binding signal (EHF),binding signal (SPI1),binding signal (SPIB),binding signal (ELK3),binding signal (FEV),binding signal (ETV5),binding signal (SPIC),binding signal (ELF4),binding signal (ELK4),binding signal (ETV2),binding signal (ELF3),binding signal (ETV1)
CGGTCT,"1.24 fold enrichment (6-mer frequency, TF over GST control)","1.15 fold enrichment (6-mer frequency, TF over GST control)","1.1 fold enrichment (6-mer frequency, TF over GST control)","1.18 fold enrichment (6-mer frequency, TF over GST control)","1.15 fold enrichment (6-mer frequency, TF over GST control)","1.15 fold enrichment (6-mer frequency, TF over GST control)","1.13 fold enrichment (6-mer frequency, TF over GST control)","1.16 fold enrichment (6-mer frequency, TF over GST control)","1.18 fold enrichment (6-mer frequency, TF over GST control)","1.3 fold enrichment (6-mer frequency, TF over GST control)","1.25 fold enrichment (6-mer frequency, TF over GST control)","1.02 fold enrichment (6-mer frequency, TF over GST control)","1.18 fold enrichment (6-mer frequency, TF over GST control)","1.12 fold enrichment (6-mer frequency, TF over GST control)","1.24 fold enrichment (6-mer frequency, TF over GST control)","1.29 fold enrichment (6-mer frequency, TF over GST control)","1.16 fold enrichment (6-mer frequency, TF over GST control)"
AACCAC,"1.18 fold enrichment (6-mer frequency, TF over GST control)","1.19 fold enrichment (6-mer frequency, TF over GST control)","1.17 fold enrichment (6-mer frequency, TF over GST control)","1.15 fold enrichment (6-mer frequency, TF over GST control)","1.25 fold enrichment (6-mer frequency, TF over GST control)","1.16 fold enrichment (6-mer frequency, TF over GST control)","1.12 fold enrichment (6-mer frequency, TF over GST control)","1.19 fold enrichment (6-mer frequency, TF over GST control)","1.29 fold enrichment (6-mer frequency, TF over GST control)","1.2 fold enrichment (6-mer frequency, TF over GST control)","1.17 fold enrichment (6-mer frequency, TF over GST control)","1.25 fold enrichment (6-mer frequency, TF over GST control)","1.26 fold enrichment (6-mer frequency, TF over GST control)","1.26 fold enrichment (6-mer frequency, TF over GST control)","1.05 fold enrichment (6-mer frequency, TF over GST control)","1.21 fold enrichment (6-mer frequency, TF over GST control)","1.17 fold enrichment (6-mer frequency, TF over GST control)"
GTCCCG,"1.29 fold enrichment (6-mer frequency, TF over GST control)","1.2 fold enrichment (6-mer frequency, TF over GST control)","1.21 fold enrichment (6-mer frequency, TF over GST control)","1.22 fold enrichment (6-mer frequency, TF over GST control)","1.24 fold enrichment (6-mer frequency, TF over GST control)","1.2 fold enrichment (6-mer frequency, TF over GST control)","1.21 fold enrichment (6-mer frequency, TF over GST control)","1.32 fold enrichment (6-mer frequency, TF over GST control)","1.26 fold enrichment (6-mer frequency, TF over GST control)","1.24 fold enrichment (6-mer frequency, TF over GST control)","1.19 fold enrichment (6-mer frequency, TF over GST control)","1.23 fold enrichment (6-mer frequency, TF over GST control)","1.17 fold enrichment (6-mer frequency, TF over GST control)","1.23 fold enrichment (6-mer frequency, TF over GST control)","1.06 fold enrichment (6-mer frequency, TF over GST control)","1.26 fold enrichment (6-mer frequency, TF over GST control)","1.27 fold enrichment (6-mer frequency, TF over GST control)"
